Bioassay records as filed in PubChem.
The full list was thinned out, with hits kept by preference.
Pf apPOL inh = Pf-apPOL inhibitors, biochemical, fluorescence. Plasmodium falciparum apicoplast DNA polymerase (apPOL). Recombinant Pf-apPOL, molecular beacon fluorescence, 1.5 h. inhibition, % at 10 µM. 0.25% of 210,000 active. AID 1794808, 2022
mHTT CaM bind = mutant huntingtin-calmodulin interaction inhibitors – biochemical, AlphaScreen, primary screen; P42858; AlphaScreen His-mHTT/GST-CaM binding, luminescence; inhibition, % at 15 µM; 3.6% of 190,000 active; AID 1671202, 2021;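 further: 0% = both proteins with DMSO and 100% = one protein alone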
Target sequence (P42858 whole entry, looked up, stated change not applied): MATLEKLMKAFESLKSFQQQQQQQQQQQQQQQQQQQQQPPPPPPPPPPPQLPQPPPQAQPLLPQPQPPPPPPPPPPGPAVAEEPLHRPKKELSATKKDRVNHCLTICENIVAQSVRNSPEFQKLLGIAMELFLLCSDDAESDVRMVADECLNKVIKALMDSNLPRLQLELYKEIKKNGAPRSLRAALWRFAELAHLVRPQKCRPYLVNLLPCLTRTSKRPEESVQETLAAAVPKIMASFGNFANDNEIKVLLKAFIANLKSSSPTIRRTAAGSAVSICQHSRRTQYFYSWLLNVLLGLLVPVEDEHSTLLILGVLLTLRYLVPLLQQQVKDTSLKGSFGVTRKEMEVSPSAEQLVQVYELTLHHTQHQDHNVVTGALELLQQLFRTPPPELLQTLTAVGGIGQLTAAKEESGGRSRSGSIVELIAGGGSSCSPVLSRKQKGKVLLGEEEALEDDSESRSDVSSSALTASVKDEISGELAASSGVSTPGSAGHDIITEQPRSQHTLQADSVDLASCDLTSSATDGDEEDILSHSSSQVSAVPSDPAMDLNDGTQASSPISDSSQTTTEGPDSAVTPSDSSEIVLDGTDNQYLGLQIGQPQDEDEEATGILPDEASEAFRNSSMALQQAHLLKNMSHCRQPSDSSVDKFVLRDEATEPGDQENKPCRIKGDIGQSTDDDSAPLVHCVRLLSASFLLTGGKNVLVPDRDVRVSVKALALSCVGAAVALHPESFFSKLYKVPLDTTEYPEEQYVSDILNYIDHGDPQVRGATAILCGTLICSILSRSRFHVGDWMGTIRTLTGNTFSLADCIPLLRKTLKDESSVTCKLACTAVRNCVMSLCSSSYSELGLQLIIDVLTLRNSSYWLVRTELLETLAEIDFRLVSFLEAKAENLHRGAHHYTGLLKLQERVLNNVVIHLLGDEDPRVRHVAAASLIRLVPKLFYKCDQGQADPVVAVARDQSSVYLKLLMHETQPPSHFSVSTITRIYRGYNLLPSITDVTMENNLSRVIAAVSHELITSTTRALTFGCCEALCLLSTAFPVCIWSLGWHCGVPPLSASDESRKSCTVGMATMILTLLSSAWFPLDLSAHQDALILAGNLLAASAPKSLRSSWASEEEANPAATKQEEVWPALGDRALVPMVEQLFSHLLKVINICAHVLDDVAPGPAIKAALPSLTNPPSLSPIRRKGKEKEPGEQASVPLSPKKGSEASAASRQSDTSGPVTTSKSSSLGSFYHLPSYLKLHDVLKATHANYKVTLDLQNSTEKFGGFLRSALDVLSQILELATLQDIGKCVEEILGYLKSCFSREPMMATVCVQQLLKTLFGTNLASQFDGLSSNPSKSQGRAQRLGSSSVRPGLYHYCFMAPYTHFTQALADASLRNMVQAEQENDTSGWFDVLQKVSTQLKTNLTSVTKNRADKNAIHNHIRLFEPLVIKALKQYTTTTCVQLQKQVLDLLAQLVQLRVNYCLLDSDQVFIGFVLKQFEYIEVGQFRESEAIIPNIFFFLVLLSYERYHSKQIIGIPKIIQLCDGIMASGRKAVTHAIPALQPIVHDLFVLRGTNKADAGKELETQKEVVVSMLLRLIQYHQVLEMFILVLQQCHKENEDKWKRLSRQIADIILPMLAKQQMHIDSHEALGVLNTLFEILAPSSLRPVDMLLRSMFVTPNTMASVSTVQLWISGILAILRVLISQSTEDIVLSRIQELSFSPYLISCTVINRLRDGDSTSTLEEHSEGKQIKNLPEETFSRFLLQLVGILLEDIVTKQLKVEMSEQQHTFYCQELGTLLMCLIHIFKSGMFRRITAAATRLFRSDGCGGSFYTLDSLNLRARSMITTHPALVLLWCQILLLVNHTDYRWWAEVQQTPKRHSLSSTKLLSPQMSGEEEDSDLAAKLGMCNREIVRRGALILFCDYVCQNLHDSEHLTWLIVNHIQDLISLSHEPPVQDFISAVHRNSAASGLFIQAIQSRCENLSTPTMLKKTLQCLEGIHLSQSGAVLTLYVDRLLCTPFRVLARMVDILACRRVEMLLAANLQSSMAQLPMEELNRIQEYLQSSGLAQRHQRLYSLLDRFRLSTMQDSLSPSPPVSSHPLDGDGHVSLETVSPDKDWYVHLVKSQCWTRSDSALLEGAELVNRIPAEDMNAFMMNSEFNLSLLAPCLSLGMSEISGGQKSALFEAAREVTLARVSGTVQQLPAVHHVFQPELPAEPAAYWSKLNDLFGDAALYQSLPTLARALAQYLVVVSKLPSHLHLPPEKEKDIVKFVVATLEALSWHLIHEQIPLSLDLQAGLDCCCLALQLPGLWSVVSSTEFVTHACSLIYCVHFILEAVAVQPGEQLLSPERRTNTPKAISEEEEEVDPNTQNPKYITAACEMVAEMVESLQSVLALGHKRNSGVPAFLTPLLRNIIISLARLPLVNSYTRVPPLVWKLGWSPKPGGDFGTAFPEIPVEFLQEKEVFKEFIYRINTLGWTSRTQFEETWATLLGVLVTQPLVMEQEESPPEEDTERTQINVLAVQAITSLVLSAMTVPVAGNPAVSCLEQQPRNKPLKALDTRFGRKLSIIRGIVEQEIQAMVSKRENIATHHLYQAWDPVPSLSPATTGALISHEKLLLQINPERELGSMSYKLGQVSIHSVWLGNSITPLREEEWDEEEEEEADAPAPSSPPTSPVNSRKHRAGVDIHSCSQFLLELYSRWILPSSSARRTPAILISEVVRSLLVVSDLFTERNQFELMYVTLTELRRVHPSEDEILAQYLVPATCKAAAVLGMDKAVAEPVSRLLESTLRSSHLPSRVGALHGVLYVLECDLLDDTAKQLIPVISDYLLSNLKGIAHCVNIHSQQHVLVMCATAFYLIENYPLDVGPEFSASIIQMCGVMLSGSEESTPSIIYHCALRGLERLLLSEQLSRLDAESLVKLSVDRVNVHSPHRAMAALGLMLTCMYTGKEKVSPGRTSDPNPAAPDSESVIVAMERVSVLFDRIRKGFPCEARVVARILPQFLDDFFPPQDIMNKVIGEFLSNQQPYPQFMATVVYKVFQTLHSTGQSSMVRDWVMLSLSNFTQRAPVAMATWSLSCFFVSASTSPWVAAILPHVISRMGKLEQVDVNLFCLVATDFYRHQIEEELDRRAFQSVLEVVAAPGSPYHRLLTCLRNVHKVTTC
Active calls of the source: *; · = no result shown. No stated cut-off is given here; in the data, active means inhibition above about 50%; inactive means the rest.

SMILES	Pf apPOL inh	mHTT CaM bind
COc1ccc(N2CCN(Cc3ccc(F)cc3)CC2)cc1	0	22
CCOc1ccccc1C1N(c2cc(C)on2)C(=O)C2CCCN21 (stereo not given)	-3	-5
Clc1ccc(CCNCc2ccccn2)c(Cl)c1	1	22
CN(C)c1ccc([N+](=O)[O-])c(C(F)(F)F)c1	·	6
O=c1ccsn1-c1cccc(Cl)c1F	93*	·
CN1CCN(Cc2ccco2)CC1	78*	0
CCN1C(=O)NC(=O)/C(=C/c2cn(CC(=O)N3CCCCC3)c3ccccc23)C1=O	1	7
NC(Cc1cc(O)c(O)cc1O)C(=O)O (stereo not given)	81*	·
COC(=NC1CCCC1)C(O)c1c[nH]c2ccccc12 (stereo not given)	-2	-1
CCOc1ccccc1N1CCN(Cc2ccc(F)c(F)c2)CC1	3	-5
O=C1CN=C(c2ccccc2Br)c2cc(Cl)ccc2N1	-9	18
CC1N=C(c2ccccc2)c2ccccc2N(CC(=O)Nc2cccc(Cl)c2)C1=O (stereo not given)	-11	22
CC1N=C(c2ccccc2)c2ccccc2N(CC(=O)Nc2ccc(F)cc2Cl)C1=O (stereo not given)	-19	5
COc1cc(/C=C/[N+](=O)[O-])cc(I)c1OCc1ccccc1	-4	4
O=Cc1cn(Cc2ccccc2[N+](=O)[O-])c2ccccc12	3	11
CCS(=O)(=O)N1CCN(C2CC3CCC2C3)CC1 (stereo not given)	10	-5
S=C(S)N1CCCCC1	1	·
O=C1c2ccccc2C(=O)c2ccccc21	3	·
C(=Nc1ncn[nH]1)Nc1ncn[nH]1	1	-3
Cc1cccc(/C=C/c2nc3ccccc3c(=O)n2-c2cccc(O)c2)c1	-12	25
CCN(CC)c1ccc(CN2CCN(c3ccccc3)CC2)cc1	0	51*
O=C(CN1C(=O)CN=C(c2ccccc2)c2cc(Cl)ccc21)Nc1cccc(C(F)(F)F)c1	-14	82*
C=CCOc1ccc(CC2C(=O)N(C)C(=O)N(C)C2=O)cc1	-5	100*
O=C1CC(=O)N(c2cccc(Cl)c2Cl)C(=O)N1	-7	3
O=c1cc(CN2CC3CC(C2)c2cccc(=O)n2C3)c2cc3c(cc2o1)CCC3 (stereo not given)	-4	-2
SMILES	Pf apPOL inh	mHTT CaM bind
Cc1nc(C(=O)Nc2ccc3c(c2)OCO3)c(C)n1C1CCN(C)CC1	-2	71*
O=c1oc2ccccc2c(O)c1C(c1cccnc1)c1c(O)c2ccccc2oc1=O	-4	7
O=C(c1ccc(Cl)cc1)N1CCOCC1	9	-3
O=[N+]([O-])c1ccc(Cl)c2nonc12	·	96*
CNC(=O)Oc1cc([N+](=O)[O-])cc2cccnc12	-9	100*
CC1=Nc2ccccc2C1=Cc1c(O)[nH]c(=O)[nH]c1=O	-50	54*
CCN1C(=O)NC(=O)/C(=C/c2cn(CC(=O)NCc3ccco3)c3ccccc23)C1=O	-1	51*
COc1ccc(-n2c(C)nc3cc(C(=O)N4CCC5(CC4)OCCO5)ccc32)cc1	-4	1
O=C(CSC1CCCC1)N1CC2CC(C1)c1cccc(=O)n1C2 (stereo not given)	-1	-7
CN1C(=O)N(C)C(=O)C(CCc2ccncc2)(Cc2ccc(Br)cc2)C1=O	-5	12
c1ccc2c(c1)CCc1c-2[nH]c2ccccc12	-5	63*
O=[N+]([O-])c1ccc(N2CCNCC2)cc1NCCc1ccccc1	-3	91*
O=C1c2ccccc2NC(c2ccccc2F)N1c1ccccc1 (stereo not given)	-6	-10
c1ccc2c(c1)C[N+]1=C(CCC1)N2	-12	·
NCCc1cc(O)c(O)cc1O	·	31
O=c1oc2ccccc2c2c1C(c1ccc(O)cc1)c1c(c3ccccc3oc1=O)O2	69*	96*
